Measurements as given in PubChem BioAssay AID1159580 (chemical genetic matrix, 2015).
Out of some 5,500 compounds screened, about 2,000 (36%) were called active. Inconclusive results (about 18%) are left out. This is one part of the list. Values without a mark were called inactive. No stated cut-off is given here; in the data, active means normalized growth mostly below about 0.91 (no sharp cut-off); inconclusive means no clear call, values can overlap the other calls; inactive means mostly above about 0.92.

Assay: chemical genetic growth profiling, strain panel (AID 1159580);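 further: tested at 20 µM; growth read once vehicle control cultures reached saturation at 30 °C; 1 = growth at the plate median or of vehicle wells; lower values mean less growth of the strain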
Conditions: growth OD

Question: Which results are given for `CC1=CC(=O)c2ccccc2C1=O`?
Answer: normalized growth (S. cerevisiae deletion strains, locus YJR075W, strain HOC1, hits give low values): 0.0628 (active); normalized growth (S. cerevisiae deletion strains, locus YKL009W, strain mrt4, hits give low values): 0.0847 (active); normalized growth (S. cerevisiae deletion strains, locus YKL068W, hits give low values): 1.01; normalized growth (S. cerevisiae deletion strains, locus YKL085W, strain MDH1 (second series), hits give low values): 0.494 (active); normalized growth (S. cerevisiae deletion strains, locus YKL085W, strain MDH1, hits give low values): 0.494 (active); normalized growth (S. cerevisiae deletion strains, locus YKL160W, strain elf1, hits give low values): 0.822 (active); normalized growth (S. cerevisiae deletion strains, locus YKL190W, strain CNB1, hits give low values): 0.0475 (active); normalized growth (S. cerevisiae deletion strains, locus YKR001C, strain vps1, hits give low values): 0.0601 (active); normalized growth (S. cerevisiae deletion strains, locus YKR026C, strain gcn3, hits give low values): 1.03; normalized growth (S. cerevisiae deletion strains, locus YKR091W, strain srl3, hits give low values): 1.03; normalized growth (S. cerevisiae deletion strains, locus YLL001W, strain dnm1, hits give low values): 0.93; normalized growth (S. cerevisiae deletion strains, locus YLL026W, hits give low values): 0.997; normalized growth (S. cerevisiae deletion strains, locus YLL041C, strain sdh2, hits give low values): 1.04; normalized growth (S. cerevisiae deletion strains, locus YLR027C, strain aat2, hits give low values): 0.862 (active); normalized growth (S. cerevisiae deletion strains, locus YLR039C, strain RIC1, hits give low values): 0.0839 (active); normalized growth (S. cerevisiae deletion strains, locus YLR058C, strain SHM2, hits give low values): 0.0596 (active); normalized growth (S. cerevisiae deletion strains, locus YLR102C, strain apc9, hits give low values): 0.0585 (active); normalized growth (S. cerevisiae deletion strains, locus YLR113W, strain HOG1, hits give low values): 0.294 (active); normalized growth (S. cerevisiae deletion strains, locus YLR221C, strain rsa3, hits give low values): 0.819 (active); normalized growth (S. cerevisiae deletion strains, locus YLR258W, strain gsy2, hits give low values): 0.933; normalized growth (S. cerevisiae deletion strains, locus YLR262C, strain YPT6 (second series), hits give low values): 0.916; normalized growth (S. cerevisiae deletion strains, locus YLR262C, strain YPT6, hits give low values): 0.155 (active); normalized growth (S. cerevisiae deletion strains, locus YLR268W, strain sec22, hits give low values): 0.0659 (active); normalized growth (S. cerevisiae deletion strains, locus YLR320W, strain mms22, hits give low values): 0.881; normalized growth (S. cerevisiae deletion strains, locus YLR330W, strain CHS5, hits give low values): 0.0494 (active); normalized growth (S. cerevisiae deletion strains, locus YLR342W, strain FKS1 (second series), hits give low values): 0.0779 (active); normalized growth (S. cerevisiae deletion strains, locus YLR342W, strain FKS1, hits give low values): 1.01; normalized growth (S. cerevisiae deletion strains, locus YLR357W, strain rsc2, hits give low values): 1.04; normalized growth (S. cerevisiae deletion strains, locus YLR370C, strain arc18, hits give low values): 0.958; normalized growth (S. cerevisiae deletion strains, locus YLR371W, strain rom2, hits give low values): 0.0598 (active); normalized growth (S. cerevisiae deletion strains, locus YLR384C, strain iki3, hits give low values): 1.04; normalized growth (S. cerevisiae deletion strains, locus YLR418C, strain cdc73, hits give low values): 0.0923 (active); normalized growth (S. cerevisiae deletion strains, locus YML016C, strain PPZ1, hits give low values): 0.0501 (active); normalized growth (S. cerevisiae deletion strains, locus YML032C, strain rad52, hits give low values): 0.112 (active); normalized growth (S. cerevisiae deletion strains, locus YML120C, strain ndi1, hits give low values): 0.968; normalized growth (S. cerevisiae deletion strains, locus YML124C, strain tub3, hits give low values): 0.0587 (active); normalized growth (S. cerevisiae deletion strains, locus YMR058W, strain fet3, hits give low values): 0.832 (active); normalized growth (S. cerevisiae deletion strains, locus YMR078C, strain ctf18, hits give low values): 0.0795 (active); normalized growth (S. cerevisiae deletion strains, locus YMR125W, strain sto1, hits give low values): 1.04; normalized growth (S. cerevisiae deletion strains, locus YMR129W, hits give low values): 1.01; normalized growth (S. cerevisiae deletion strains, locus YMR205C, strain PFK2, hits give low values): 0.799 (active); normalized growth (S. cerevisiae deletion strains, locus YMR223W, strain ubp8, hits give low values): 0.0622 (active); normalized growth (S. cerevisiae deletion strains, locus YMR231W, strain pep5, hits give low values): 1.02; normalized growth (S. cerevisiae deletion strains, locus YMR263W, strain SAP30, hits give low values): 0.0592 (active); normalized growth (S. cerevisiae deletion strains, locus YMR307W, strain GAS1, hits give low values): 0.118 (active); normalized growth (S. cerevisiae deletion strains, locus YNL067W, strain RPL9B, hits give low values): 0.0512 (active); normalized growth (S. cerevisiae deletion strains, locus YNL071W, strain lat1, hits give low values): 0.543 (active); normalized growth (S. cerevisiae deletion strains, locus YNL128W, strain TEP1, hits give low values): 0.0609 (active); normalized growth (S. cerevisiae deletion strains, locus YNL153C, strain GIM3, hits give low values): 0.0481 (active); normalized growth (S. cerevisiae deletion strains, locus YNL183C, strain NPR1, hits give low values): 0.393 (active); normalized growth (S. cerevisiae deletion strains, locus YNL209W, strain ssb2, hits give low values): 0.983; normalized growth (S. cerevisiae deletion strains, locus YNL233W, strain BNI4, hits give low values): 0.0537 (active); normalized growth (S. cerevisiae deletion strains, locus YNL248C, strain rpa49, hits give low values): 0.883 (active); normalized growth (S. cerevisiae deletion strains, locus YNL250W, strain rad50, hits give low values): 0.513 (active); normalized growth (S. cerevisiae deletion strains, locus YNL271C, strain bni1, hits give low values): 0.705 (active); normalized growth (S. cerevisiae deletion strains, locus YNL298W, strain CLA4, hits give low values): 0.363 (active); normalized growth (S. cerevisiae deletion strains, locus YNL307C, strain MCK1, hits give low values): 0.0683 (active); normalized growth (S. cerevisiae deletion strains, locus YNL322C, strain KRE1 (second series), hits give low values): 0.999; normalized growth (S. cerevisiae deletion strains, locus YNL322C, strain KRE1, hits give low values): 0.047 (active); normalized growth (S. cerevisiae deletion strains, locus YNR049C, strain mso1, hits give low values): 1.02; normalized growth (S. cerevisiae deletion strains, locus YNR052C, strain pop2, hits give low values): 0.12 (active); normalized growth (S. cerevisiae deletion strains, locus YOL006C, strain TOP1, hits give low values): 0.0979 (active); normalized growth (S. cerevisiae deletion strains, locus YOL147C, strain pex11, hits give low values): 0.0692 (active); normalized growth (S. cerevisiae deletion strains, locus YOR001W, strain rrp6, hits give low values): 0.923; normalized growth (S. cerevisiae deletion strains, locus YOR061W, strain CKA2, hits give low values): 0.05 (active); normalized growth (S. cerevisiae deletion strains, locus YOR069W, strain VPS5, hits give low values): 0.0532 (active); normalized growth (S. cerevisiae deletion strains, locus YOR070C, strain gyp1, hits give low values): 0.959; normalized growth (S. cerevisiae deletion strains, locus YOR080W, strain dia2, hits give low values): 1.03; normalized growth (S. cerevisiae deletion strains, locus YOR083W, strain WHI5, hits give low values): 0.882 (active); normalized growth (S. cerevisiae deletion strains, locus YOR106W, strain vam3, hits give low values): 0.818 (active); normalized growth (S. cerevisiae deletion strains, locus YOR136W, strain idh2, hits give low values): 0.0688 (active); normalized growth (S. cerevisiae deletion strains, locus YOR144C, strain elg1, hits give low values): 0.063 (active); normalized growth (S. cerevisiae deletion strains, locus YOR184W, strain ser1, hits give low values): 0.0695 (active); normalized growth (S. cerevisiae deletion strains, locus YOR231W, strain MKK1, hits give low values): 0.277 (active); normalized growth (S. cerevisiae deletion strains, locus YOR265W, strain rbl2, hits give low values): 0.983; normalized growth (S. cerevisiae deletion strains, locus YOR270C, strain vph1, hits give low values): 0.776 (active); normalized growth (S. cerevisiae deletion strains, locus YOR290C, strain snf2, hits give low values): 1.02; normalized growth (S. cerevisiae deletion strains, locus YOR316C, strain cot1, hits give low values): 0.0564 (active); normalized growth (S. cerevisiae deletion strains, locus YPL051W, strain arl3, hits give low values): 0.892 (active); normalized growth (S. cerevisiae deletion strains, locus YPL055C, strain LGE1, hits give low values): 0.0708 (active); normalized growth (S. cerevisiae deletion strains, locus YPL078C, strain atp4, hits give low values): 0.941; normalized growth (S. cerevisiae deletion strains, locus YPL106C, strain sse1, hits give low values): 0.904; normalized growth (S. cerevisiae deletion strains, locus YPL240C, strain hsp82, hits give low values): 1; normalized growth (S. cerevisiae deletion strains, locus YPL241C, strain CIN2, hits give low values): 0.0549 (active); normalized growth (S. cerevisiae deletion strains, locus YPL256C, strain CLN2, hits give low values): 0.356 (active); normalized growth (S. cerevisiae deletion strains, locus YPR119W, strain clb2, hits give low values): 0.063 (active); normalized growth (S. cerevisiae deletion strains, locus YPR141C, strain kar3, hits give low values): 0.859 (active); normalized growth (S. cerevisiae deletion strains, locus YPR163C, strain tif3, hits give low values): 0.0724 (active); normalized growth (S. cerevisiae deletion strains, locus YPR167C, strain met16, hits give low values): 0.0586 (active); normalized growth (S. cerevisiae deletion strains, strain wtn01, hits give low values): 0.0598 (active); normalized growth (S. cerevisiae strains, strain wild type, hits give low values): 0.0461 (active)
